aSyn yeast inh: qHTS of alpha-syn Inhibitors; Yeast expressing alpha-synuclein, growth rescue, BacTiter-Glo, 24 h; Potency, µM (series often up to 46.1 µM), for inactives: at the highest dose growth rescue (activation), actives largely listed as activators; actives 0.14% (n = 370,000); also: % of control where 0% means no effect; nearly all actives have a fitted effect of over 65% in size
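Screening used galactose-induced yeast with toxic alpha-synuclein levels, exposed to compound for 24 hr at 30 deg C. Cell growth, read with BacTiter-Glo luminescence, gave the measured signal.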
Mito fusion yeast: qHTS Assay for Small Molecule Inhibitors of Mitochondrial Division or Activators of Mitochondrial Fusion | S. cerevisiae fusion-defective mutant growth rescue, CellTiterGlo 48 h | actives 0.23% (n = 320,000) | Potency, µM (doses to about 46.1 µM), for the others: at the highest dose growth rescue (activation), hits mostly activators; also: % of control where 0% means no effect; nearly all actives have a fitted effect of over 45% in size
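Luminescent cell viability in 1536-well qHTS format served as the measure of rescued growth in ts fusion-mutant S. cerevisiae cultured on non-fermentable YPEG for 48 hours at 37C.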
FUS suppressor: qHTS for Suppressors of FUS Proteinopathy: Primary screen using FUS-linked yeast assay. actives 0.24% (n = 390,000). Potency, µM (titrated, usually from 76.6 µM), actives largely listed as activators. S. cerevisiae FUS-expressing, growth rescue, OD600, 24 h;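 also: plate controls were DMSO vehicle for no effect and reference control for full effect; nearly all actives have a fitted effect of over 55% in size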
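S. cerevisiae expressing FUS from galactose induction served as the toxicity model. Growth after 24hr at 30C, read as absorbance at 600 nm, indicates suppression of toxicity; compounds dosed at several concentrations.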
TDP43 rescue: qHTS of TDP-43 Inhibitors; TDP-43 expressing yeast growth rescue, BacTiter-Glo, 24 h; actives 1.8% (n = 410,000); AID 652104, 2013; Potency, µM (top dose mostly 46.1 µM), without a hit: top-dose growth rescue (activation), most hits filed as activators; also: % of control where 0% means no effect; nearly all actives have a fitted effect of over 50% in size
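In this qHTS, compounds that restore growth of yeast expressing TDP-43 appear as activators. Cells (OD600=0.02, galactose medium, raffinose-pregrown) are incubated with compound 24 hr at 30 deg C and growth is quantified by BacTiter-Glo.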
Abeta yeast res: qHTS for compounds that reverse cellular toxicity of Amyloid beta (A-beta) peptide in yeast: Primary Screen | Potency, µM (doses to about 46.1 µM), hits mostly activators | actives 0.063% (n = 410,000) | yeast expressing A-beta42, growth rescue, OD600, 48 h; response scale: 0% DMSO, 100% iron-clioquinol control | AID 1347071, 2019; also: nearly all actives have a fitted effect of over 55% in size
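Yeast growth medium received pinned compounds, then yeast cells expressing toxic A-beta were added; plates incubated at 30 C for 48 hr. Growth read as absorbance at 600 nm, normalized to DMSO and equimolar FeCl3 plus clioquinol controls.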
An asterisk follows results filed as active; i = inactive; ? = inconclusive; . = not tested or not shown; ! = not confirmed by another sample; [ ] = dose if it differs, or a comment. A selection: hits, their analogues and other compounds. The true share with any hit is near 2.2%. Calls follow the shape of the dose curve; as a rule, active = well fitted curve in the direction sought with a large enough effect; inconclusive = small, poorly fitted or top-dose-only effect, or another doubt; inactive = no such curve, though single readings can be large; an effect the other way counts as inactive or inconclusive. Potency is read from the fitted curve at half-maximal effect.

SMILES | aSyn yeast inh | Mito fusion yeast | FUS suppressor | TDP43 rescue | Abeta yeast res
COc1ccc(-n2nnnc2SCC(=O)Nc2ccccc2F)cc1 | 0% | 0% | i | 3% | i
CC1CCC2(CCC(=O)N2CCCO)CC1 (stereo not drawn) | . | . | i | . | .
O=C(NC1CCCCN(Cc2cccc(F)c2)C1=O)c1cccc(C(F)(F)F)c1 (stereo not drawn) | . | . | i | . | .
COc1ccc2c(c1OC)C(=O)NC(C)=C(C(=O)OC(C)(C)C)C2O (stereo not drawn) | 16µM* | 0% | i | 16% | i
O=C1C=C(c2cc3ccccc3s2)C[C@@H](c2ccc(Cl)cc2)C1 | 8% | . | i | 0% | i
CCOC(=O)c1cc(C(=O)NNC(=O)c2cccc([N+](=O)[O-])c2)c(C)nc1C | 1% | 0% | i | -19% | i
CN(CC(=O)Nc1ccc(Cl)c(C(F)(F)F)c1)C(=O)c1ccc(N2CCOCC2)c([N+](=O)[O-])c1 | 3% | -2% | 32µM* | -22% | i
CC(Oc1ccccc1)C(=O)OCC(=O)Nc1ccc2c(c1)OCO2 (stereo not drawn) | -2% | . | i | -1% | ?
COC(=O)[C@@]12CCCCN1[C@H](c1ccc(-c3ccc(OC)cc3)c(OC)c1)[C@@H]1C(=O)N(C)C(=O)[C@@H]12 | 15% | 13µM* | i | ? | i
CCOC(=O)N1C(=O)C[C@](Sc2ccc(OC)cc2)(C(=O)N2CCN(C(C)=O)CC2)[C@H]1c1ccc(OC)cc1 | . | . | i | . | .
COC1=C(Nc2ccc(C)cc2)C(=O)c2ccccc2C1=O | -16% | 1% | . | 10µM* | i
COC(=O)[C@]1(CNC(=O)c2cc(F)ccc2F)CC(=O)N(C)[C@@H]1c1ccccc1 | . | . | i | . | .
O=C1c2ccccc2NC(c2ccc(-c3ccc(Br)cc3)o2)N1O (stereo not drawn) | 22µM* | 3% | ? | -39% | i
COC(=O)[C@]12C[C@H](CC(=O)NCc3cccc(C(F)(F)F)c3)C(=O)N(Cc3ccc4c(c3)OCO4)C1=C[C@H](C(C)C)O[C@@H]2C1CC1 | . | . | 8.9µM* | . | .
O=C(c1cc(O)c(O)c([N+](=O)[O-])c1)c1ccccc1F | -90% | 18µM*! | i | -5% | i
O=C1CCCN1CCCN=c1c([N+](=O)[O-])nn(-c2ccc(Cl)cc2)n1O | -1% | 2% | ? | 14µM* | i
CC(C)n1ncc2c(C(=O)Nc3cccc(C#N)c3)cc(C3CC3)nc21 | 2%[1.84 µM] | 16µM* | i | 22µM* | i
COc1ccccc1NC(=O)c1ccc([N+](=O)[O-])o1 | -71% | . | i | ? | i
O=C1C2ON(c3ccccc3)C(c3ccncc3)C2C(=O)N1c1ccc(Br)cc1 (stereo not drawn) | 16% | -3% | i | ? | i
O=C1C=C(c2cccc(Cl)c2O)C[C@@H](c2ccc3c(c2)OCO3)C1 | ? | 11µM* | i | 3.5µM* | i
COc1cccc(CNC(=O)c2cc3c(c(-c4cccc(-c5cccc(C#N)c5)c4)n2)[C@H](CCO)N(S(=O)C(C)(C)C)C3)c1 (stereo partly drawn) | -4% | . | 22µM* | ? | i
Cc1ccc(C(=O)Nc2ccc3c(c2)N(C)C(=O)c2ccccc2S3)cc1 | . | . | ? | ? | i
O=S(=O)(Nc1ccc(N2CCOCC2)cc1)c1cc(Cl)ccc1Cl | 15% | 7% | i | 14µM* | i
N#Cc1nc(-c2cccs2)oc1NCCc1ccccc1 | 17% | 21% | i | -20% | i
CCCC(=O)NC(=S)NNC(=O)c1ccc([N+](=O)[O-])cc1 | 20µM* | -10% | i | 15% | i
SMILES | aSyn yeast inh | Mito fusion yeast | FUS suppressor | TDP43 rescue | Abeta yeast res
COc1cccc(N2CCN(S(=O)(=O)c3ccc(-c4ccno4)cc3OC)CC2)c1 | . | . | i | 13µM* | i
CCOC(=O)c1sc(NNC(=O)c2ccc(C)cc2)nc1C | -3% | 3% | i | -17% | i
CC(=O)c1ccc(C(=O)N(CCCN(C)C)c2nc3c(C)c(C)ccc3s2)cc1 | . | . | i | -10% | i
CSc1nc(N2CCOCC2)c2ccccc2n1 | -7% | -3% | i | -13% | i
COc1ccccc1N1CCN(C(=O)C2c3ccccc3Oc3ccccc32)CC1 | 20µM* | 20% | i | ? | i
Cc1cc(C)n2c(SCc3ccc(C#N)cc3)nnc2n1 | 0% | 4% | i | 22µM* | i
COc1ccc(CNC(=O)C2CCCN(S(=O)(=O)N3CC(C)CC(C)C3)C2)c(OC)c1 (stereo not drawn) | 1% | 11µM* | i | 3% | i
O=C1CC(C(=O)N2CCN(Cc3ccccc3)CC2)CN1Cc1ccccc1 (stereo not drawn) | 0% | -6% | i | 15% | i
COc1ccc(C(=O)CCC(=O)Nc2cc(C)ccc2C)cc1 | . | . | i | 11µM* | i
O=C(CNc1ccc(Br)cc1)c1ccc(O)cc1 | -27% | 20% | i | 10µM* | i
CN(CCCOC(=O)c1occ2ccccc12)C1CN(Cc2cn(Cc3ccccc3Cl)nn2)S(=O)(=O)C1 (stereo not drawn) | . | . | i | . | .
O=C1c2sc3nc4n(c(=O)c3c2CCC1Br)CCCCC4 (stereo not drawn) | 9% | -13% | ? | 13µM* | i
O=C(O)c1cccc(N2C(=O)CSC2=S)c1 | 35µM* | 1% | i | ? | i
CC(C)C(=O)NCC(c1ccc2c(c1)OCO2)N1CCN(c2ccccc2F)CC1 (stereo not drawn) | . | . | i | -7% | i
O=C(C(=O)N1CCN(c2ccccc2Cl)CC1)c1c[nH]c2ccccc12 | 18µM* | -9% | i | 22µM* | .
COCCCN1C(=O)[C@H](CC(=O)NCC2CCCCC2)[C@]2(C(=O)OC)CCCCC=C12 | . | . | i | . | .
COC(=O)c1ccc2nc(-c3ccc(Cl)cc3)c(Cc3cccc(Cl)c3)n2c1 | -1% | . | i | 20% | i
Cc1scc(-c2n[nH]c(=S)n2Cc2ccccc2)c1C | 6% | 11% | . | ? | i
CC(C)(C)c1ccc(/C=C(\C#N)C(=O)NC2CC2)cc1 | 27% | . | i | 35µM* | i
Cc1ccc(N2CCN(C(=O)c3c(C)oc4ncnc(N5CCOCC5)c34)CC2)c(C)c1 | . | . | i | ? | i
COc1ccc(N2CCN(C(=O)c3ccc(CS(=O)c4cccc(Cl)c4)o3)CC2)cc1 (stereo not drawn) | 5% | . | i | 14% | i
O=C(CSc1nccn(-c2cccc(F)c2)c1=O)Nc1ccc(Cl)cc1F | -78% | -26% | i | 18µM* | i
COc1cc2c(cc1OC)C(c1ccc(Cl)cc1)N(c1ccc(C)c(F)c1)C(=O)C2 (stereo not drawn) | . | . | ? | 35µM* | i
COc1ccccc1C(=O)Oc1c(Sc2ccccc2)c(C)nn1-c1ccccc1 | . | . | i | 21% | i
COC(=O)C1CN(CCO)CCS(=O)(=O)N1Cc1cccc(Cl)c1 (stereo not drawn) | . | . | i | . | .
CC(=NNC(=S)N1CC2CCC(CC2)C1)c1ccccn1 | 22% | . | i | 22µM* | i
NC(=O)[C@H](Cc1cc2ccccc2s1)NC(=O)[C@@H]1CC2(CC(c3cccc(NC(=O)[C@@H]4CCC(=O)N4)c3)=NO2)CN1C(=O)/C=C/Sc1ccccc1 (stereo partly drawn) | 2% | 0% | 28µM* | 0% | i
